Unmarked numbers belong to inactive results. Active and inactive are the calls of the source.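 The calls were made as follows, unless noted: active = compounds that lower viability of the colon cancer cells in the luminescence readout, with no numeric limit stated; inactive = the rest.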
Assay: CellTiter-Glo luminescent readout of SW480 viability loss, NPC library primary (AID 1117343)
Conditions: CellTiter-Glo luminescence; at 20 µM (top of the series) unless noted

Row | SMILES | viability decrease (inhibition)
1 | O=C1NCCN1CCN1CCC(c2cn(-c3ccc(F)cc3)c3ccc(Cl)cc23)CC1 | 103% (active)
2 | CC(CN(C)C)C(C)(O)Cc1ccc(Cl)cc1 (stereo not drawn) | -0.8%
3 | O=c1[nH]c(=O)n([C@H]2CCCO2)cc1F | 13.4%
4 | O=C(CCCl)NCCc1ccccc1 | -1.5%
5 | COc1cc(O)c(C(=O)c2ccccc2)cc1S(=O)(=O)O | -19.9%
6 | CCNC(=O)/C=C/c1cccc(Br)c1 | 38%
7 | Nc1c[n+](N2CCOCC2)no1 | 66.6% (active)
8 | O=C(OCCOCCO)c1ccccc1Nc1cccc(C(F)(F)F)c1 | 54.2% (active)
9 | CCOC(=O)[C@@](C)(N)Cc1ccc(O)c(O)c1 | 65% (active)
10 | CCCCC(O)c1ccccc1 (stereo not drawn) | -5.1%
11 | Cn1c(=O)c2c(ncn2CC(=O)O)n(C)c1=O | 0.4%
12 | O=P(O)(O)C(Cl)(Cl)P(=O)(O)O | 26.6%
13 | CO/N=C(\C(=O)N[C@@H]1C(=O)N2C(C(=O)O)=C(CSc3nc(=O)c(O)nn3C)CS[C@H]12)c1csc(N)n1 | 8.2%
14 | NC(=O)C(c1ccccc1)(c1ccccc1)[C@@H]1CCN(CCc2ccc3c(c2)CCO3)C1 | 22.8%
15 | NCCNCCNCCNCCN | 17.8%
16 | C#C[C@]1(O)CC[C@H]2[C@@H]3CCc4cc(OC5CCCC5)ccc4[C@H]3CC[C@@]21C | 145% (active)
17 | O=C(NCCCN1CCOCC1)c1ccc(Cl)cc1 | 18.6%
18 | CC[C@H](C)[C@H](N)C(=O)O | 0.9%
19 | Cc1nc2ccccc2n1Cc1ccc(Cl)cc1 | 74% (active)
20 | C[N+](C)(C)CC(O)CC(=O)[O-] (stereo not drawn) | -12.1%

Row | SMILES | viability decrease (inhibition)
21 | CN1CC[C@H](c2c(O)cc(O)c3c(=O)cc(-c4ccccc4Cl)oc23)[C@H](O)C1 | 62.3% (active)
22 | COc1ccc(-n2nc(CCC(=O)N(C)O)cc2-c2ccc(Cl)cc2)cc1 | 130% (active)
23 | O=C(O)CCCCC(=O)O | 25%
24 | Cc1cccn2c(=O)c(-c3nnn[nH]3)cnc12 | 8.4%
25 | Cc1cc(CC(C)CC(C)(C)C)n(O)c(=O)c1 (stereo not drawn) | 95.7% (active)
26 | CCC1C(=O)OCC1Cc1cncn1C (stereo not drawn) | -14.8%
27 | O=C1OC2(c3ccccc31)c1cc(I)c(O)c(I)c1Oc1c2cc(I)c(O)c1I | 24.4%
28 | N[C@@H](Cc1ccc(O)cc1)C(=O)O | -0.8%
29 | CCOCCn1c(N2CCCN(C)CC2)nc2ccccc21 | 6%
30 | O=C1NCN(c2ccccc2)C12CCN(CCCC(c1ccc(F)cc1)c1ccc(F)cc1)CC2 | 103% (active)
31 | CCN(CC)C(=O)Nc1ccc(OCC(O)CNC(C)(C)C)c(C(C)=O)c1 (stereo not drawn) | 4.9%
32 | Cc1ncc([N+](=O)[O-])n1C | -12.5%
33 | CN(C)CCOC1=Cc2ccccc2Sc2ccc(Cl)cc21 | 102% (active)
34 | C[C@]1(Cn2ccnn2)[C@H](C(=O)O)N2C(=O)C[C@H]2S1(=O)=O | 17.8%
35 | CCOc1ccccc1C(N)=O | 31.4%
36 | N#Cc1cc(NC(=O)C(=O)O)c(Cl)c(NC(=O)C(=O)O)c1 | 25.7%
37 | Clc1cc(Cl)c(OCC#CI)cc1Cl | 100% (active)
38 | CCCCC(CC)COC(=O)c1ccccc1O (stereo not drawn) | 50.1% (active)
39 | CCOc1ccccc1OCC1CNCCO1 (stereo not drawn) | -7.1%

Assay: decreased DLD-1 cellular survival, CellTiter-Glo luminescent readout, NPC compound collection, primary HTS (AID 1117346;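 active = compounds that lower survival of DLD-1 colon cancer cells in the luminescence readout, no cutoff given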)
Conditions: DLD-1 viability, CellTiter-Glo luminescence; at 20 µM (top of the series)

Row | SMILES | viability decrease (inhibition)
40 | O=C1NCCN1CCN1CCC(c2cn(-c3ccc(F)cc3)c3ccc(Cl)cc23)CC1 | 102% (active)
41 | CC(CN(C)C)C(C)(O)Cc1ccc(Cl)cc1 (stereo not drawn) | -9.1%
42 | O=c1[nH]c(=O)n([C@H]2CCCO2)cc1F | 11.5%
43 | O=C(CCCl)NCCc1ccccc1 | -7.5% (active)
44 | COc1cc(O)c(C(=O)c2ccccc2)cc1S(=O)(=O)O | 4.15%
45 | CCNC(=O)/C=C/c1cccc(Br)c1 | 15.1%
46 | Nc1c[n+](N2CCOCC2)no1 | 20.6%
47 | O=C(OCCOCCO)c1ccccc1Nc1cccc(C(F)(F)F)c1 | 45.7%
48 | CCOC(=O)[C@@](C)(N)Cc1ccc(O)c(O)c1 | 17.2%
49 | CCCCC(O)c1ccccc1 (stereo not drawn) | -6%
50 | Cn1c(=O)c2c(ncn2CC(=O)O)n(C)c1=O | -5.4%
51 | O=P(O)(O)C(Cl)(Cl)P(=O)(O)O | -2.9%
52 | CO/N=C(\C(=O)N[C@@H]1C(=O)N2C(C(=O)O)=C(CSc3nc(=O)c(O)nn3C)CS[C@H]12)c1csc(N)n1 | -15.1%
53 | NC(=O)C(c1ccccc1)(c1ccccc1)[C@@H]1CCN(CCc2ccc3c(c2)CCO3)C1 | 12.4%
54 | NCCNCCNCCNCCN | 4.2%
55 | C#C[C@]1(O)CC[C@H]2[C@@H]3CCc4cc(OC5CCCC5)ccc4[C@H]3CC[C@@]21C | 105% (active)
56 | O=C(NCCCN1CCOCC1)c1ccc(Cl)cc1 | 1.05%
57 | CC[C@H](C)[C@H](N)C(=O)O | -7.9%
58 | Cc1nc2ccccc2n1Cc1ccc(Cl)cc1 | 40.1%
59 | C[N+](C)(C)CC(O)CC(=O)[O-] (stereo not drawn) | 1.7%

Row | SMILES | viability decrease (inhibition)
60 | CN1CC[C@H](c2c(O)cc(O)c3c(=O)cc(-c4ccccc4Cl)oc23)[C@H](O)C1 | 78.5% (active)
61 | COc1ccc(-n2nc(CCC(=O)N(C)O)cc2-c2ccc(Cl)cc2)cc1 | 102% (active)
62 | O=C(O)CCCCC(=O)O | 11.8%
63 | Cc1cccn2c(=O)c(-c3nnn[nH]3)cnc12 | -1.9%
64 | Cc1cc(CC(C)CC(C)(C)C)n(O)c(=O)c1 (stereo not drawn) | 91.5% (active)
65 | CCC1C(=O)OCC1Cc1cncn1C (stereo not drawn) | -20.6%
66 | O=C1OC2(c3ccccc31)c1cc(I)c(O)c(I)c1Oc1c2cc(I)c(O)c1I | -14.4%
67 | N[C@@H](Cc1ccc(O)cc1)C(=O)O | -0.1%
68 | CCOCCn1c(N2CCCN(C)CC2)nc2ccccc21 | -4.3%
69 | O=C1NCN(c2ccccc2)C12CCN(CCCC(c1ccc(F)cc1)c1ccc(F)cc1)CC2 | 102% (active)
70 | CCN(CC)C(=O)Nc1ccc(OCC(O)CNC(C)(C)C)c(C(C)=O)c1 (stereo not drawn) | -3.6%
71 | Cc1ncc([N+](=O)[O-])n1C | -4.4%
72 | CN(C)CCOC1=Cc2ccccc2Sc2ccc(Cl)cc21 | 97.6% (active)
73 | C[C@]1(Cn2ccnn2)[C@H](C(=O)O)N2C(=O)C[C@H]2S1(=O)=O | -1.5%
74 | CCOc1ccccc1C(N)=O | -1.45%
75 | N#Cc1cc(NC(=O)C(=O)O)c(Cl)c(NC(=O)C(=O)O)c1 | -16.9%
76 | Clc1cc(Cl)c(OCC#CI)cc1Cl | 98.1% (active)
77 | CCCCC(CC)COC(=O)c1ccccc1O (stereo not drawn) | 14.3%
78 | CCOc1ccccc1OCC1CNCCO1 (stereo not drawn) | -5.4%

Reference: PubChem BioAssay
